Screens: PubChem, National Center for Advancing Translational Sciences (NCATS)
This is a sample that favours compounds with a hit; in the whole collection about 21% have one here.
Pf growth 48h: P. falciparum growth inhibition at 48 hours (one generation). 310,000 tested, 5.9% active. P. falciparum luciferase growth in erythrocytes, 48 h. Potency, µM (top dose mostly 28.7 µM), without a hit: top-dose activity change, negative = inhibition, actives largely listed as inhibitors; note: potency is the fitted concentration of half-maximal effect; % is set by controls: 0 for no effect and ±100 for the full control effect
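Compounds are pin-transferred into medium, infected erythrocytes (2% hematocrit, 0.1% parasitemia final) are added, and plates sit one parasite generation at 37 C in 5% CO2. Detection reagent is then added and luminescence measured.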
NS1 inh: influenza NS1 inhibition; Potency, µM (highest dose often 46.1 µM), without a hit: at the top dose activity, positive = more growth; 270,000 tested, 0.4% active; AID 2326; calls by dose curve; note: potency is the fitted concentration of half-maximal effect; actives are rising curves; nearly all actives have a fitted effect of over 50% in size
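OD600 was taken as the measure of yeast growth restored by compound in an NS1-expressing S. cerevisiae strain. Cells had been washed out of glucose medium and diluted 1:100 into galactose -URA medium, pH 6.0.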
Sm TGR inh: S. mansoni TGR enzyme inhibition. purified TGR, DTNB reduction, TNB absorbance 405 nm. 360,000 tested, 3% active. AID 485364. Potency, µM (series often up to 114 µM), without a hit: top-dose activity change, negative = inhibition, most hits filed as inhibitors; note: potency is the fitted concentration of half-maximal effect; % is set by controls: 0 for no effect and ±100 for the full control effect; nearly all actives have a fitted effect of over 60% in size
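First, TGR (20 nM dispensed) and NADPH were mixed with compound. Second, a 15 min room-temperature incubation followed. Third, further NADPH and then DTNB were added to start the reaction. Finally, TNB absorbance was monitored kinetically.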
Pf growth 96h: P. falciparum growth inhibition at 96 hour, primary screen for plastid delayed-death inhibitors | P. falciparum luciferase reporter growth, 96 h | Potency, µM (top dose mostly 28.7 µM), for the others: at the top dose activity change, negative = inhibition, actives largely listed as inhibitors | 320,000 tested, 6.9% active | AID 504834; note: potency is the fitted concentration of half-maximal effect; % is set by controls: 0 for no effect and ±100 for the full control effect
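Two-generation exposure (96 h) targets delayed-death phenotype. Reporter parasites carrying integrated firefly luciferase, in red cells at 2% hematocrit and 0.05% parasitemia final, kept at 37 C, 5% CO2; luminescence loss indicates inhibition.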
Shiga toxin inh: blocks Shiga toxin action in Vero cells. Vero cells, Shiga toxin protein synthesis inhibition reporter. inhibition, % at 38.7 µM. 290,000 tested, 9.2% active. AID 2315; in the data active = inhibition mostly above about 28%, no sharp cut-off; inactive = mostly below about 43%; note: 0% is about no effect
CHX counter: counter-screen for Shiga toxin inhibitors: cycloheximide protein synthesis inhibition; max response, %; cell reporter, cycloheximide protein synthesis inhibition counterscreen; AID 2314; 300,000 tested, 12% active; in the data active = max response mostly above about 13%, no sharp cut-off; inactive = mostly below about 14%; note: read at 38.3 µM for the half of the compounds with a filed dose; 0% is about no effect
Starred values were filed as active, the others as inactive; i = inactive; ? = inconclusive; . = not tested or not shown; [ ] = another dose, or the depositor's remark. Unless noted, calls come from the whole dose curve; as a rule, active = well fitted curve in the direction sought with a large enough effect; inconclusive = small, poorly fitted or top-dose-only effect, or another doubt; inactive = no such curve, though single readings can be large; an effect the other way counts as inactive or inconclusive.

SMILES	Pf growth 48h	NS1 inh	Sm TGR inh	Pf growth 96h	Shiga toxin inh	CHX counter
CCN(CC(=O)Nc1c(F)cccc1F)C(=O)CNC(=O)c1ccco1	17%	.	0%	16%	.	.
C(=N\Nc1nc(-c2ccccn2)nc2ccccc12)/c1ccccc1	4.7µM*	3%	18%	2.1µM*	7	7
O=C(Nc1nc(-c2ccc(Br)cc2)ns1)c1ccc(F)cc1	.	.	-3%	.	.	.
C=CCOc1cccc(/C=N/NC(=O)CN(c2cc(Cl)ccc2OC)S(=O)(=O)c2ccc(C)c([N+](=O)[O-])c2)c1	?	27%	-15%	1.2µM*	-4	-2
Cc1oc(-c2ccc(Cl)cc2)nc1CS(=O)CC(=O)NCc1ccc2c(c1)OCO2 (centres undefined)	16%	?	14µM*	?	2	5
CCN(CC)CCNC(=O)c1nn(-c2ccc(OC)c(Cl)c2)c(=O)c2c1c1ccccc1n2C	.	.	4%	.	.	.
CNC(=O)c1ccsc1NC(=O)c1ccc(S(=O)(=O)N2CCCc3ccccc32)cc1	12µM*	?	-2%	9.3µM*	-1	3
Cc1ccc(-c2nc(-c3cc4cccc(OCc5ccccc5F)c4oc3=O)no2)cc1	.	.	-3%	.	.	.
Cn1nc(C(=O)NCc2ccccc2Cl)c2c1-c1ccccc1S(=O)(=O)C2	9%	-4%	-3%	-17%	-3	-1
CCn1cc(C(=O)NCCc2ccc(OC)cc2)c(=O)c2ccc(C)nc21	-1%	12%	-15%	6%	-6	-4
O=C(O)CCn1c(C2CCCCC2)nc2ccccc21	1%	-3%	0%	.	-10	-2
Cc1ccc(NC(=O)Cn2c(=O)n(-c3ccccc3)c(=O)c3ccc(C(=O)NCc4ccc5c(c4)OCO5)cc32)c(C)c1	.	.	2%	.	.	.
CCc1ccc(C(=O)N/N=C/c2ccncc2)s1	?	-14%	-7%	-11%	32	23*
Cc1cc2n(n1)SC(Nc1ccccc1)N2 (centres undefined)	61%	-15%	?	10%	143	32*
COc1cc(NC(=O)C2=C(N3CCOCC3)/C(=C\c3ccc(Cl)cc3Cl)CC2)cc(OC)c1OC	-21%	18%	-7%	?	-13	-4
COc1ccc2c(c1OC)c(=O)n1c3ccc(OC(C)C(=O)NCCN4CCOCC4)cc3c3ccnc2c31 (centres undefined)	?	-35%	-2%	3.7µM*	-5	-3
C[C@@H](NC(=O)[C@@H]1Cc2ccccc2CN1)C(=O)NCC1CCCO1 (some centres undefined)	11%	-12%	-16%	7%	-2	-3
Cc1ccc(OCCCN2CCOCC2)cc1	39%	4%	-7%	?	20*	20*
Cc1ccc(C(=O)N2CCN(S(=O)(=O)c3ccc(C(C)C)cc3)CC2)s1	?	.	-5%	?	.	.
COc1ccc(-c2csc(NC3=NCCCCC3)n2)cc1	43%	6%	-9%	35%	108*	33*
COC(=O)C1=C(c2ccc(F)cc2OCc2ccccc2)C[C@@H]2CC[C@H]1N2C(=O)NCc1cccc(C(F)(F)F)c1	4.7µM*	.	5%	?	.	.
COc1cccc(OC)c1C(=O)OCC(=O)Nc1cccnc1Cl	?	-1%	1%	38%	-6	-1
COCCn1c(SCC(=O)NNC(=O)c2cc(Cl)ccc2OC)nnc1-c1ccncc1	?	.	-23%	?	.	.
COC(=O)C1=C(c2ccc(F)cc2OCc2ccccc2)C[C@@H]2CC[C@H]1N2C(=O)NCc1ccc(Br)cc1	2.1µM*	.	3%	?	.	.
O=C(NCCCN1CCOCC1)c1cc(-c2cccc(Br)c2)nc2ccccc12	?	13%	-4%	?	-5	-2
SMILES	Pf growth 48h	NS1 inh	Sm TGR inh	Pf growth 96h	Shiga toxin inh	CHX counter
O=C(CSCc1ccccc1)Nc1ccccc1C(=O)Nc1ccc(C(=O)O)cc1	-3%	-1%	3%	12%	24	13*
Fc1ccc(-c2csc(NC3=NCCC3)n2)cc1	19%	.	-6%	36%	109*	21*
Cc1ccc(/C=N/Nc2nnc(Cc3ccccc3)c(=O)[nH]2)o1	13%	.	2%	?	-6	-1
COc1cccc(CNC(=O)Cn2nc(C)n3c(cc4cc(C)ccc43)c2=O)c1OC	.	.	3%	.	.	.
CC(C)C12CN3CCN(CC(C3)/C1=N\NC(=O)Nc1ccccc1)C2	10%	-4%	-1%	7%	-11	-6
CCOC(=O)c1ccc(NC(=O)c2nc(SC(C)C)ncc2Cl)cc1	.	.	6%	.	.	.
COc1ccc(SCCN2CCN(CCc3ccccc3)CCC2=O)cc1	.	.	.	.	0	15
COc1ccc(-c2csc3nc(C)nc(N4CCN(C(C)=O)CC4)c23)cc1OC	4.1µM*	-4%	-1%	5%	-37	15
Fc1ccc(/C=N/NC2=Nc3cccc4cccc2c34)cc1	297%	12%	1%	2%	81*	43*
COc1cccc(OCc2cc(=O)n3cc(C)sc3n2)c1	.	.	-1%	.	.	.
CC(C)=CCc1c(O)ccc2c1OC(c1ccc(O)c(O)c1)CC2=O (centres undefined)	4%	6%	56µM*	?	4	14*
COc1ccc2cc(C(c3nnnn3Cc3ccc(F)cc3)N3CCCCCC3)c(=O)[nH]c2c1 (centres undefined)	12µM*	-12%	16µM*	.	35	-2
CCOC(=O)C1CCN(c2ccc(-c3cccs3)nn2)CC1	25%	-9%	4%	47%	99*	37*
O=C1c2ccccc2NC(c2ccc(Cl)cc2Cl)N1O (centres undefined)	?	-71%	-2%	-29%	-16	-5
O=C(CSc1ccc2nnc(-c3ccncc3)n2n1)Nc1nccs1	15%	.	-7%	-14%	-4	-7
CN(C)c1ccc(/C=C/c2nc3ccccc3s2)cc1	68%	1%	10%	?	12	-4
CC(C)CC(=O)c1c[nH]c(C(=O)NCCc2ccccn2)c1	13%	4%	39%	11%	25	28*
CCN(CC)C(=O)Cn1c(=O)n(Cc2ccc(F)cc2)c(=O)c2sccc21	9%	17%	6%	?	-7	2
CCOC(=O)N1CCN(C(=O)CSc2nnc(-c3ccc(C)c(C)c3)o2)CC1	.	-8%	-2%	9.3µM*	9	-2
Cc1ccccc1CSc1nnc(-c2ccccn2)n1C	47%	-9%	12%	83%	90*	26*
O=C(N/N=C/c1ccncc1)c1cc(-c2ccc(Br)s2)[nH]n1	?	-7%	4%	12µM*	40	32*
Nc1cc(=O)[nH]c(SCc2nnnn2-c2ccc(Cl)cc2)n1	12%	?	-12%	0.21µM*	-1	2
